For some of these results: Results with a measured potency or affinity are listed apart. Activity calls are given as the source filed them. Unless noted, the rule behind the calls is not given here.
Columns and labels:
[1] = antimalarial activity against Dd2 strain (AID 2302;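 active = growth inhibition above 50% at the single 2 µM test dose, taken to imply half-maximal potency below 2 µM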;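 note: 0% = DMSO untreated growth and 100% = chloroquine plus artemisinin killed control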); conditions: P. falciparum Dd2 in RBCs, LDH growth readout, 72 h; at 2 µM; stronger effect = higher value
[2] = human hepatoma cell viability loss – ATP luminescence, cytotoxicity control for P. falciparum antimalarial project, primary screen (AID 2303;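 active = inhibition above 50%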;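 note: 0% = DMSO wells and 100% = digitonin-killed cells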); conditions: HepG2 viability, 24-48 h, at 10 µM, stronger effect = higher value
[3] = molecular target: L-lactate dehydrogenase (Plasmodium falciparum (isolate CDC / Honduras)) (UniProt Q27743); test: PfLDH activity inhibition – cell lysate, 3D7 strain, counter-screen for P. falciparum growth inhibition project (AID 2304);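 note: 0% = vehicle and 100% = reference inhibitor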; conditions: P. falciparum 3D7 crude extract, LDH APAD/NBT absorbance; at 2 µM; stronger effect = higher value
Chain of L-lactate dehydrogenase (Plasmodium falciparum (isolate CDC / Honduras)) (Q27743 whole entry, looked up): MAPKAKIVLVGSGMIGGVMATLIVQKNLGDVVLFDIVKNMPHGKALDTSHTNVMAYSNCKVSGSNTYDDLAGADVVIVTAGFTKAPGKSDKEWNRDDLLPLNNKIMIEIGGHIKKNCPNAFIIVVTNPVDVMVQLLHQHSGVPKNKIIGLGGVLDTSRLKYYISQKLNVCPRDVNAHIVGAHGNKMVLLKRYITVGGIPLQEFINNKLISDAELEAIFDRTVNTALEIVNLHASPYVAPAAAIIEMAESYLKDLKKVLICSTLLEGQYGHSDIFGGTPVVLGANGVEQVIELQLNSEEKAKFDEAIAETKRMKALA

[4] = inhibition of 3D7 malaria parasite growth – strain 3D7 (AID 2306);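 note: 0% = DMSO wells and 100% = chloroquine plus artemisinin control wells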; conditions: P. falciparum 3D7 erythrocytic growth, LDH absorbance, 72 h; at 2 µM; stronger effect = higher value
[5] = molecular target: Calcium-dependent protein kinase 1 (Plasmodium falciparum (isolate 3D7)) (UniProt P62344); test: PfCDPK1 kinase inhibitors, biochemical, TCAMS library (AID 1159585; cut-off not given, nearly all actives have IC50 up to about 0.98 µM;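 note: inhibitors leave more ATP so luminescence rises with inhibition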); conditions: recombinant PfCDPK1, Kinase-Glo ATP depletion luminescence
Chain of Calcium-dependent protein kinase 1 (Plasmodium falciparum (isolate 3D7)) (P62344 whole entry, looked up): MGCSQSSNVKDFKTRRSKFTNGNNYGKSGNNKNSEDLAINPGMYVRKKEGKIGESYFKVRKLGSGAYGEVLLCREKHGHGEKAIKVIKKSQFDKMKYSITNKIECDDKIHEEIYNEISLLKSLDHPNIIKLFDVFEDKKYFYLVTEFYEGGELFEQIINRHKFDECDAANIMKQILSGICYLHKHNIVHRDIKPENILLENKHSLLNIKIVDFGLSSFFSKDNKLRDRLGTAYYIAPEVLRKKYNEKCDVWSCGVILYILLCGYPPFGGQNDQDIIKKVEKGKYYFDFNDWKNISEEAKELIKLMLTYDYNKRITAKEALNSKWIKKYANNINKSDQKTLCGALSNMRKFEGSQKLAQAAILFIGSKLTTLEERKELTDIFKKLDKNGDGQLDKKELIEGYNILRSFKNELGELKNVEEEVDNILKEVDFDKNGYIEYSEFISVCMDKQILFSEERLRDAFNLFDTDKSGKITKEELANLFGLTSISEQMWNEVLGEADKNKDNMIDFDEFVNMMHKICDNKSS

[6] = molecular target: Plasmodium falciparum protein kinase 6 (PK6, PF3D7_1337100) (UniProt Q8IDW1); test: PfPK6 kinase inhibitors, biochemical, TCAMS library (AID 1159586); conditions: recombinant PfPK6, Kinase-Glo ATP depletion luminescence
Chain of Plasmodium falciparum protein kinase 6 (PK6, PF3D7_1337100) (Q8IDW1 1-305): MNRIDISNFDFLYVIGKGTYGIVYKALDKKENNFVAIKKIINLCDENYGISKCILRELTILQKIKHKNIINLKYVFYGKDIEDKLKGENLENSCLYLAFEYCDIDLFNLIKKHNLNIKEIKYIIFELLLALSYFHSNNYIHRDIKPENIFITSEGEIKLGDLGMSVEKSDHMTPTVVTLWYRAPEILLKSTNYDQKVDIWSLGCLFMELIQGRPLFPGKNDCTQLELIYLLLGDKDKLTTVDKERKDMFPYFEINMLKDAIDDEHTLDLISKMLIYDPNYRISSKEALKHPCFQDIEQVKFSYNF

[7] = molecular target: Protein kinase 7 (PK7), Plasmodium falciparum 3D7 (PF3D7_0213400) (UniProt Q7YTF7); test: inhibition of Plasmodium PK7 catalytic activity – biochemical, TCAMS antimalarial set, Kinase-Glo luminescence (AID 1159587); conditions: recombinant PfPK7, Kinase-Glo ATP depletion luminescence
Chain of Protein kinase 7 (PK7), Plasmodium falciparum 3D7 (PF3D7_0213400) (Q7YTF7 1-343): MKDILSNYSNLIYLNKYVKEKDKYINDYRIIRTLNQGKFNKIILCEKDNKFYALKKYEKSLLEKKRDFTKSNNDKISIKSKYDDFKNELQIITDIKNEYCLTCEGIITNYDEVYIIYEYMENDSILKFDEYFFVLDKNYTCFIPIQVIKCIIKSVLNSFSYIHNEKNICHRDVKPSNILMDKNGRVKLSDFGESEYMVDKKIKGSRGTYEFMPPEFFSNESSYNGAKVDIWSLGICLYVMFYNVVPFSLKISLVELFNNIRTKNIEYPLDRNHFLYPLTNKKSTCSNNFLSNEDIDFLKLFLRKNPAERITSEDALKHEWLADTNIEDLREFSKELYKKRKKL

[8] = molecular target: Calcium-dependent protein kinase 4 (Plasmodium falciparum (isolate 3D7)) (UniProt Q8IBS5); test: PfCDPK4 kinase inhibitors, biochemical, TCAMS library (AID 1159588; cut-off not given, nearly all actives have IC50 up to about 0.91 µM); conditions: recombinant PfCDPK4, Kinase-Glo ATP depletion luminescence
Chain of Calcium-dependent protein kinase 4 (Plasmodium falciparum (isolate 3D7)) (Q8IBS5 whole entry, looked up): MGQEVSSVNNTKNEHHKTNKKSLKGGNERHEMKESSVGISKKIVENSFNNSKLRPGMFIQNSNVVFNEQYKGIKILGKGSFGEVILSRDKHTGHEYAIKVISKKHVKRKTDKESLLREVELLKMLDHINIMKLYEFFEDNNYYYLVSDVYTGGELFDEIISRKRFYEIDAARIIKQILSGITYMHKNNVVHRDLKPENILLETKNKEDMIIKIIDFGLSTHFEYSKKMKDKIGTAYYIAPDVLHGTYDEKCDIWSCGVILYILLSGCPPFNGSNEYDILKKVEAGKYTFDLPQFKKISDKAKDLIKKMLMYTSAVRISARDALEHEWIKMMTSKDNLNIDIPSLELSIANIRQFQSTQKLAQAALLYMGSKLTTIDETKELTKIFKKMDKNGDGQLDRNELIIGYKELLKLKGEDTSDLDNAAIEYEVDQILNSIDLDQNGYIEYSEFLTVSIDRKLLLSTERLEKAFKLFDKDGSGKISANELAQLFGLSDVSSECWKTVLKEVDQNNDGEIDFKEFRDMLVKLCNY

CC(C)Cn1cc(C2CCN(CCN3CCC(CNC(=O)c4ccc(NC(=O)c5ccc(Cl)cc5)cc4)CC3)CC2)c2ccccc21
inactive: inhibition [2] 28% | inhibition [3] -2% | outcome [5] | outcome [6] | outcome [7] | outcome [8]
active: growth inhibition [1] 99% | growth inhibition [4] 101%

Cc1cc(Nc2ccccc2)nc(NCCOc2ccccc2)n1
inactive: growth inhibition [1] 48% | inhibition [2] -5% | inhibition [3] -1% | outcome [5] | outcome [6] | outcome [7] | outcome [8]
active: growth inhibition [4] 100%

CN1CCN(Cc2cc3cc(NC(=O)/C=C/c4cccc(Cl)c4)ccc3s2)CC1
inactive: inhibition [3] 1% | outcome [5] | outcome [6] | outcome [7] | outcome [8]
active: growth inhibition [1] 72% | inhibition [2] 54% | growth inhibition [4] 100%

CC(C)(C)c1ccc(NC(=O)c2cccc(CN3CCN(Cc4cccc(O)c4)CC3)c2)cc1
active: growth inhibition [4] 92%
inactive: growth inhibition [1] 3% | inhibition [2] 28% | inhibition [3] -2% | outcome [5] | outcome [6] | outcome [7] | outcome [8]

Cc1ccc(C(NC(=O)c2ccccc2)c2ccc3cccnc3c2O)cc1 (stereo not given)
active: growth inhibition [1] 72% | inhibition [2] 53% | growth inhibition [4] 92%
inactive: inhibition [3] 7% | outcome [5] | outcome [6] | outcome [7] | outcome [8]

O=C(Nc1ccc(F)cc1)c1ccc(C(=O)NC2CCN(CC3CCCCC3)CC2)cc1
active: growth inhibition [4] 99%
inactive: growth inhibition [1] 0% | inhibition [2] 34% | inhibition [3] -7% | outcome [5] | outcome [6] | outcome [7] | outcome [8]

O=C(/C=C/c1ccc(Cl)c(Cl)c1)NC1CCC(CN2CCC(c3coc4ccccc34)CC2)CC1 (stereo not given)
inactive: growth inhibition [1] 41% | inhibition [2] 40% | inhibition [3] 3% | outcome [5] | outcome [6] | outcome [7] | outcome [8]
active: growth inhibition [4] 102%

Cc1cc(NCCCCCCN)nc(Nc2ccc(Cl)cc2)n1
active: growth inhibition [4] 100%
inactive: growth inhibition [1] 26% | inhibition [2] 25% | inhibition [3] 1% | outcome [5] | outcome [6] | outcome [7] | outcome [8]

O=C(NC1CCN(Cc2ccc3c(c2)OCCO3)CC1)c1ccc(-c2cccc(C(F)(F)F)c2)s1
active: inhibition [2] 99% | growth inhibition [4] 100%
inactive: growth inhibition [1] 35% | inhibition [3] 5% | outcome [5] | outcome [6] | outcome [7] | outcome [8]

CN(C)Cc1cccc(-c2ccc(Nc3nccc(NCC(O)c4ccccc4)n3)cc2)c1 (stereo not given)
inactive: inhibition [3] 1% | outcome [5] | outcome [6] | outcome [7] | outcome [8]
active: growth inhibition [1] 77% | inhibition [2] 75% | growth inhibition [4] 100%

Fc1ccc2nc(-c3ccc(-c4ccc(CN5CCN(CCN6CCOCC6)CC5)cc4)cc3)[nH]c2c1
active: growth inhibition [1] 100% | growth inhibition [4] 101%
inactive: inhibition [2] 38% | inhibition [3] -5% | outcome [5] | outcome [6] | outcome [7] | outcome [8]

Cc1cc(O)c2c3c1C(=O)C=C1C3c3c(c(O)cc(O)c3C(=O)C1(C)C)C2=O (stereo not given)
active: growth inhibition [4] 98%
inactive: growth inhibition [1] 46% | inhibition [2] 45% | inhibition [3] -3% | outcome [5] | outcome [6] | outcome [7] | outcome [8]

Cc1ccc(-c2nnc(Nc3ccc(CC(N)=O)cc3)c3ccccc23)cc1S(=O)(=O)NCC1CCCO1 (stereo not given)
inactive: inhibition [2] -6% | inhibition [3] 6% | outcome [5] | outcome [6] | outcome [7] | outcome [8]
active: growth inhibition [1] 64% | growth inhibition [4] 83%

CC(C)(C)CCN1CCC(CNC(=O)c2cc(-c3cccc(Cl)c3)cs2)C1 (stereo not given)
inactive: growth inhibition [1] 13% | inhibition [3] 3% | outcome [5] | outcome [6] | outcome [7] | outcome [8]
active: inhibition [2] 50% | growth inhibition [4] 99%

COc1cc(Nc2nccc(N3CCC(NC(=O)c4cc5ccccc5s4)C3)n2)cc(OC)c1OC (stereo not given)
inactive: inhibition [2] 2% | inhibition [3] 2% | outcome [5] | outcome [6] | outcome [7] | outcome [8]
active: growth inhibition [1] 50% | growth inhibition [4] 96%

CCc1ccc(C(=O)Nc2cccc(CN3CCCN(Cc4ccc(O)cc4)CC3)c2)cc1
inactive: inhibition [2] 11% | inhibition [3] -1% | outcome [5] | outcome [6] | outcome [7] | outcome [8]
active: growth inhibition [1] 74% | growth inhibition [4] 101%

CC(C)COc1ccc(Cl)cc1Cc1ccc(-c2nc3ccc(CCN(C)C)cc3[nH]2)o1
active: growth inhibition [4] 92%
inactive: growth inhibition [1] 7% | inhibition [2] 10% | inhibition [3] 3% | outcome [5] | outcome [6] | outcome [7] | outcome [8]

O=C(NCCN1CCOCC1)c1ccc(O)c(-c2cccc(C(F)(F)F)c2)c1
inactive: growth inhibition [1] 48% | inhibition [2] -1% | inhibition [3] 3% | outcome [5] | outcome [6] | outcome [7] | outcome [8]
active: growth inhibition [4] 95%

N#Cc1ccc(NC(=NC2CCCc3ccccc32)Nc2ccc(-c3ccccc3)cc2)c(O)c1 (stereo not given)
inactive: inhibition [2] 0% | inhibition [3] 3% | outcome [5] | outcome [6] | outcome [7] | outcome [8]
active: growth inhibition [1] 98% | growth inhibition [4] 99%

O=C(NOCCCCOc1ccc(Cl)c(Cl)c1)c1ccccc1
inactive: growth inhibition [1] 1% | inhibition [2] 2% | inhibition [3] 3% | outcome [5] | outcome [6] | outcome [7] | outcome [8]
active: growth inhibition [4] 98%
